# Inconclusive results are not listed. Calls of active or inactive are those of the source. Rule for the calls, unless noted: active = hit-call score of the fitted dose curve at least 0.9, where 1 is the maximum; inactive = score below 0.9.
# How the values were obtained:
# [1] = ACEA_ER_80hr: ACEA Biosciences xCELLigence Real-Time Cell Analysis on Estrogen Receptor Agonism for Proliferation (AID 2282667; active = hit-call score of the fitted dose curve at least 0.9, where 1 is the maximum); conditions: T47D proliferation, impedance (xCELLigence), 80 h
# Method in brief: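 Impedance readout (RT-CES) of T47D proliferation at 80 h post-dose; gain of signal vs DMSO baseline. Compounds: 8 conc, 1:4 serial, top 100 uM final, ≤0.5% DMSO; biological duplicate.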
# [2] = APR_HepG2_CellCycleArrest_24hr: Apredica 24-hour HepG2 Assay for Cell Cycle Arrest (AID 2282905); conditions: imaging, actives raise or lower the signal;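 note: cell cycle arrest scored as ratio of 2N to 4N nuclear DNA content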
# Method in brief: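 Cell cycle arrest is scored from nuclear DNA content measured by high-content imaging of Hoechst 33342-stained HepG2 cells following 24-hour treatment at ten concentrations up to 200 uM, with DMSO as baseline.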
# [3] = APR_HepG2_NuclearSize_24hr: Apredica 24-hour HepG2 Assay for Nuclear Size (AID 2282907); conditions: high-content imaging, actives raise or lower the signal
# Method in brief: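 Compounds in DMSO (final 0.5%) were added to human HepG2 hepatoma cells at ten concentrations up to 200 uM for 24 hr. Fixed nuclei were stained with Hoechst 33342, and nuclear diameter was quantified from automated images.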
# [4] = APR_HepG2_CellLoss_24hr: Apredica 24-hour HepG2 Assay for Cell Loss (AID 2282908); conditions: high-content imaging;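 for AC50: fit in both directions so a hit may be cell loss or gain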
# Method in brief: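 Cell number is quantified by fluorescence imaging of Hoechst 33342-stained nuclei following dosing at 0.39–200 uM in 0.5% DMSO. Curves are fitted in both directions from the DMSO baseline.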
# [5] = APR_HepG2_MicrotubuleCSK_24hr: Apredica 24-hour HepG2 Assay for Microtubule CSK Stabilty (AID 2282909); conditions: HepG2 microtubule cytoskeleton imaging, actives raise or lower the signal
# Method in brief: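 Steps: dose HepG2 for 24 h (0.39–200 uM, 0.5% DMSO); fix 30 min in 3.7% formaldehyde at room temperature; permeabilize; stain alpha-tubulin 60 min; image microtubule cytoskeleton at 20x. Signal change fitted in both directions relative to DMSO.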
# [6] = APR_HepG2_MitoticArrest_24hr: Apredica 24-hour HepG2 Assay for Mitotic Arrest (AID 2282910); conditions: high-content imaging, actives raise or lower the signal
# Method in brief: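 Compounds are dosed onto HepG2 cells across ten concentrations up to 200 uM for 24 hr. Cells are then fixed in 3.7% formaldehyde, permeabilised, and labelled for phospho-histone H3 and nuclei; images are scored by cell cycle analysis and fitted bidirectionally relative to DMSO.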
# [7] = APR_HepG2_MitoMembPot_24hr: Apredica 24-hour HepG2 Assay for Mitochondrial Membrane Potential (AID 2282911); conditions: imaging, actives raise or lower the signal
# Method in brief: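 HepG2, 24 hr dosing, 10 concentrations 0.39–200 uM, 0.5% DMSO final. Live-cell MitoTracker Red CMXRos 250 nM 30 min, then 3.7% formaldehyde fix. HCS fluorescence imaging, 20x; bidirectional fit vs DMSO baseline.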
# [8] = APR_HepG2_MitoMass_24hr: Apredica 24-hour HepG2 Assay for Mitochondrial Mass (AID 2282912); conditions: high-content imaging, actives raise or lower the signal
# Method in brief: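 The liver line HepG2 was dosed in duplicate across a 0.39–200 uM series, with final DMSO held at 0.5% v/v, and harvested at 24 hr. High-content imaging measured mitochondrial dye staining.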
# [9] = APR_HepG2_p53Act_24hr: Apredica 24-hour HepG2 Assay for p53 Activation (AID 2282913); conditions: high-content imaging, actives raise or lower the signal;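 note: p53 protein immunofluorescence averaged per cell in HepG2 with Hoechst nuclei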
# Method in brief: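 Read-out: Cy5 immunofluorescence for p53 in fixed, permeabilized HepG2, imaged by HCS with Hoechst-defined nuclei. Dosing was 24 hr at 0.39–200 uM in 0.5% DMSO. Curves were fitted bidirectionally relative to DMSO.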
# [10] = APR_HepG2_CellCycleArrest_72hr: Apredica 72-hour HepG2 Assay for Cell Cycle Arrest (AID 2282914); conditions: high-content imaging, actives raise or lower the signal
# Method in brief: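 HepG2, 72 hr exposure, 10-point 0.39–200 uM, duplicate, 0.5% DMSO final. Fix 3.7% formaldehyde 30 min RT, Triton X-100 0.5%, Hoechst 33342 2 ug/mL. ArrayScan 20x, six fields/well; DNA content per nucleus; bidirectional fit vs DMSO.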
Compound,outcome [1],outcome [2],outcome [3],outcome [4],outcome [5],outcome [6],outcome [7],outcome [8],outcome [9],outcome [10],AC50 [1],AC50 [2],AC50 [7],AC50 [10],AC50 [4],AC50 [6],AC50 [9],AC50 [5],AC50 [8]
Nc1ccc(S(=O)(=O)c2ccc(N)cc2)cc1,inactive,inactive,inactive,inactive,inactive,inactive,inactive,inactive,inactive,inactive,,,,,,,,,
O=c1c(O)c(-c2ccc(O)c(O)c2)oc2cc(O)cc(O)c12,,,inactive,inactive,inactive,inactive,,inactive,inactive,,26.4 µM (active),58.4 µM (active),64.2 µM (active),103 µM (active),,,,,
O=C(OCCCCCOC(=O)c1ccccc1)c1ccccc1,inactive,inactive,inactive,inactive,inactive,inactive,inactive,inactive,inactive,,,,,103 µM (active),,,,,
CCCCC(CC)COC(=O)CC(C(=O)OCC(CC)CCCC)S(=O)(=O)O (stereo not given),inactive,inactive,inactive,,inactive,,inactive,inactive,,inactive,,,,,126 µM (active),105 µM (active),104 µM (active),,
Cc1oc(-c2ccccc2)nc1CCOc1cccc2c1ccn2CCC(=O)O,inactive,inactive,inactive,inactive,inactive,inactive,inactive,inactive,inactive,inactive,,,,,,,,,
CNC(=O)[C@H]1O[C@@H](n2cnc3c(NCc4cc(Cl)ccc4OCc4cc(C)no4)ncnc32)[C@H](O)[C@@H]1N,inactive,inactive,inactive,inactive,inactive,inactive,,inactive,inactive,inactive,,,0.0385 µM (active),,,,,,
CN1CCN(Cc2cc(-c3ccc4[nH]c(=O)oc4c3)co2)[C@@H](c2ccc(F)cc2)C1,inactive,inactive,inactive,,,,inactive,inactive,,,,,,83.5 µM (active),89.7 µM (active),42.1 µM (active),65.2 µM (active),148 µM (active),
CC1(C)NC(=O)NC1=O,inactive,inactive,inactive,inactive,inactive,inactive,inactive,inactive,inactive,inactive,,,,,,,,,
Clc1cc(Cl)c(Cl)cc1Cl,inactive,inactive,inactive,inactive,inactive,inactive,inactive,inactive,inactive,inactive,,,,,,,,,
CCCCCCCC=O,inactive,inactive,inactive,inactive,inactive,inactive,inactive,inactive,inactive,inactive,,,,,,,,,
CC=Cc1ccc(O)c(OC)c1,inactive,,inactive,inactive,inactive,inactive,inactive,inactive,inactive,inactive,,105 µM (active),,,,,,,
CCCCCCCCCCC,inactive,inactive,inactive,inactive,inactive,inactive,inactive,inactive,inactive,inactive,,,,,,,,,
COCCOCCOC,inactive,inactive,inactive,inactive,inactive,inactive,inactive,inactive,inactive,inactive,,,,,,,,,
COc1cc(C=O)ccc1O,inactive,inactive,inactive,inactive,inactive,inactive,inactive,inactive,inactive,inactive,,,,,,,,,
C=CCc1ccc(O)c(OC)c1,inactive,inactive,inactive,inactive,inactive,inactive,inactive,inactive,inactive,inactive,,,,,,,,,
CC(=O)OCCOCCOCCOC(C)=O,inactive,inactive,inactive,inactive,inactive,inactive,inactive,inactive,inactive,inactive,,,,,,,,,
COc1cccc2c1C(=O)c1c(O)c3c(c(O)c1C2=O)C[C@@](O)(C(=O)CO)C[C@@H]3O[C@H]1C[C@H](N)[C@H](O)[C@H](C)O1,inactive,,inactive,inactive,inactive,,inactive,,,,,4.04 µM (active),,3.58 µM (active),,1.72 µM (active),0.276 µM (active),,24.6 µM (active)
Cc1c(C(=O)O)c(O)cc2c1C(=O)c1c(O)c([C@@H]3O[C@H](CO)[C@@H](O)[C@H](O)[C@H]3O)c(O)c(O)c1C2=O,inactive,inactive,inactive,inactive,inactive,inactive,inactive,inactive,inactive,inactive,,,,,,,,,
CCCCCCCCCCCC(=O)OC,inactive,inactive,inactive,inactive,inactive,inactive,inactive,inactive,inactive,inactive,,,,,,,,,
O=[N+]([O-])C(CO)(CO)CO,inactive,inactive,inactive,inactive,inactive,inactive,inactive,inactive,inactive,inactive,,,,,,,,,
CCCCN(CCCC)CCCC,inactive,inactive,inactive,inactive,inactive,inactive,inactive,inactive,inactive,inactive,,,,,,,,,
Cc1cc(NC(=O)C(=O)O)cc(C)c1Oc1ccc(O)c2c1CCC2,inactive,inactive,inactive,inactive,inactive,inactive,inactive,inactive,inactive,inactive,,,,,,,,,

# Reference: PubChem BioAssay (EPA / NIEHS)
